Where “and” joins values, the source holds several entries; their conditions need not be identical. Identical values can stand only once. This is part of a sample that, as a whole, favours compounds with a hit. Of some 83,000 tested, about 20% had one in any assay.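 In brief: 96-well plates, 48 h treatment, single concentration, percent growth endpoint.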 Some compounds were tested as several samples or in several runs, with calls that do not always agree. Calls of active or inactive are those of the source. How the source made its calls: active means growth percent below 10; inactive means the rest.
Experiments:
Experiment in all cases: NCI-60 one-dose screen, 48 h (100 = growth as untreated, 0 = no growth, -100 = all killed)
Conditions in all cases: 10 µM
[1] = system: NCI-H23 lung
[2] = system: NCI-H226 lung
[3] = system: NCI-H322M lung
[4] = system: HOP-62 NSCLC
[5] = system: NCI-H460 lung
[6] = system: HOP-92 NSCLC
[7] = system: NCI-H522 lung
[8] = system: A549/ATCC NSCLC
[9] = system: 786-0 renal
[10] = system: COLO 205 colon
[11] = system: DU-145 prostate
[12] = system: K-562 leukemia
[13] = system: MALME-3M melanoma
[14] = system: MDA-MB-231 breast
[15] = system: RXF 393 renal
[16] = system: SF-268 CNS
[17] = system: SF-295 CNS
[18] = system: SF-539 CNS
[19] = system: UACC-257 melanoma
[20] = system: M14 melanoma

SMILES	growth [1]	growth [2]	growth [3]	growth [4]	growth [5]	growth [6]	growth [7]	growth [8]	growth [9]	growth [10]	growth [11]	growth [12]	growth [13]	growth [14]	growth [15]	growth [16]	growth [17]	growth [18]	growth [19]	growth [20]
C=C1C(=O)OC2CC1C(OC(C)=O)C/C(C)=C/CC/C(C)=C\CCC2(C)O (stereo not drawn)	11.1% (inactive)	15.9% (inactive)	67.3% (inactive)	106% (inactive)	21.7% (inactive)	-28.6% (active)	-83.9% (active)	64.1% (inactive)	38.9% (inactive)	0.7% (active)	-5% (active)	-40% (active)	18.6% (inactive)	20.3% (inactive)	13.1% (inactive)	27.1% (inactive)	106% (inactive)	11.2% (inactive)	58.2% (inactive)	16.4% (inactive)
O=[N+]([O-])c1cc[n+]([O-])cc1	100% (inactive)	105% (inactive)	133% (inactive)	131% (inactive)	103% (inactive)	116% (inactive)	83.1% (inactive)	101% (inactive)	106% (inactive)	117% (inactive)	120% (inactive)	117% (inactive)	101% (inactive)	95.9% (inactive)	114% (inactive)	107% (inactive)	101% (inactive)	122% (inactive)	76.5% (inactive)	113% (inactive)
CN(C)CCOC1(Cc2ccc(Cl)cc2Cl)CCC(C(C)(C)C)CC1 (stereo not drawn)	33.4% (inactive) and 36.7% (inactive)	53% (inactive) and 33.9% (inactive)	70% (inactive) and 76.3% (inactive)	39.8% (inactive) and 42.1% (inactive)	-65.8% (active) and -61.2% (active)	47.9% (inactive) and 43% (inactive)	9.54% (active) and 48.6% (inactive)	38.9% (inactive) and 21.1% (inactive)	51.2% (inactive) and 24.3% (inactive)	-89.2% (active) and -87.9% (active)	22.7% (inactive) and 7.69% (active)	-37.2% (active) and -48.5% (active)	-48.2% (active) and -65.3% (active)	7.18% (active) and -26.3% (active)	30.2% (inactive) and -32.5% (active)	46.1% (inactive) and 34.9% (inactive)	-44% (active) and -69.9% (active)	39.7% (inactive) and 46.6% (inactive)	-33.6% (active) and 2.54% (active)	-34.4% (active) and -59.1% (active)
COc1ccc(C(=O)C(CN(C)C)CN(C)C)cc1	96.1% (inactive)	113% (inactive)	98% (inactive)	97.9% (inactive)	102% (inactive)	44% (inactive)	-54.1% (active)	118% (inactive)	87.8% (inactive)	-75.3% (active)	56.9% (inactive)	-19.4% (active)	-70.7% (active)	104% (inactive)	63.9% (inactive)	96.5% (inactive)	102% (inactive)	96.3% (inactive)	73.1% (inactive)	52% (inactive)
CC1=CC(=C(c2ccc(N)cc2)c2ccc(N)cc2)C=CC1=N	29.7% (inactive) and 44.7% (inactive)	17% (inactive) and 51.4% (inactive)	26.3% (inactive) and 38.5% (inactive)	31.4% (inactive) and 20.6% (inactive)	6.34% (active)	2.19% (active) and 63% (inactive)	-8.93% (active) and 60.9% (inactive)	14.1% (inactive) and 16.9% (inactive)	23.5% (inactive) and 42.8% (inactive)	-8.22% (active) and -56.6% (active)	18.6% (inactive) and 38.3% (inactive)	21.1% (inactive) and 24.5% (inactive)	0.759% (active) and 56.2% (inactive)	6.87% (active) and 21.8% (inactive)	-12.8% (active) and 62.6% (inactive)	26.1% (inactive) and 29% (inactive)	-7.28% (active)	8.88% (active) and 16.1% (inactive)	-6.06% (active) and 8.33% (active)	27.4% (inactive)
Cc1ccc(Sc2ccccc2N)cc1	72.3% (inactive)	106% (inactive)	105% (inactive)	100% (inactive)	41.3% (inactive)	101% (inactive)	71.4% (inactive)	96% (inactive)	108% (inactive)	96.8% (inactive)	6.34% (active)	108% (inactive)	116% (inactive)	102% (inactive)	67.4% (inactive)	98.1% (inactive)	88.8% (inactive)	114% (inactive)	98.5% (inactive)	99.5% (inactive)
C#CCN(Cc1ccc2nc(N)[nH]c(=O)c2c1)c1ccc(C(=O)NC(CCC(=O)O)C(=O)O)cc1 (stereo not drawn)	99.2% (inactive)	80.8% (inactive)	90.3% (inactive)	82.3% (inactive)	80.1% (inactive)	86.9% (inactive)	80.2% (inactive)	95% (inactive)	12% (inactive)	67.4% (inactive)	48.6% (inactive)	58.9% (inactive)	86.8% (inactive)		72.9% (inactive)	70.4% (inactive)	99.5% (inactive)	0.195% (active)	92.1% (inactive)	44.7% (inactive)
Cc1cc(N(CCOS(C)(=O)=O)CCOS(C)(=O)=O)ccc1C=Nc1ccc(-c2nc(Cc3ccccc3)sc2C)cc1	31% (inactive)	61.6% (inactive)	-18.9% (active)	36% (inactive)	-38.3% (active)		-91.3% (active)	34.8% (inactive)	13.8% (inactive)	-71.3% (active)	11.8% (inactive)	21.7% (inactive)	58% (inactive)	77.2% (inactive)	45.9% (inactive)	39.4% (inactive)	12.6% (inactive)	15% (inactive)	6.01% (active)	25.8% (inactive)
